Results filed as inconclusive are left out. Activity calls are given as the source filed them. Calls follow the shape of the dose curve; as a rule, active = well fitted curve in the direction sought with a large enough effect in the repeat runs; inconclusive = weak or mixed curves; inactive = no such curve, though single readings can be large; an effect the other way counts as inactive or inconclusive.
Experiments:
[1] = qHTS RealTime-Glo MT Cell Viability Assay in HepG2 cells - 40 hour (AID 1224870); also: nearly all actives have a fitted effect of over 50% in size
In short: (§1)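 Real-time viability: cells seeded at 600 per well together with NanoLuc and cell-permeant prosubstrate, compounds added after 5 h incubation. Luminescence tracked at 0, 8, 16, 24, 32 and 40 h of exposure.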

[2] = A CellTox Green Cytotoxicity Assay to monitor cytotoxicity in HEK293 cells - 40 hour (AID 1224871); also: nearly all actives have a fitted effect of over 45% in size
In short: (§2)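 Real-time, in one plate: 600 HEK293 cells/well with dead-cell DNA dye, pinned compound after 5 h, 37 C incubation over 40 h; viable cells give no appreciable fluorescence.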

[3] = qHTS RealTime-Glo MT Cell Viability Assay in HepG2 cells - 8 hour (AID 1224873); also: nearly all actives have a fitted effect of over 55% in size
In short: as §1

[4] = A CellTox Green Cytotoxicity Assay to monitor cytotoxicity in HEK293 cells - 24 hour (AID 1224875); also: series mostly up to about 77 µM; nearly all actives have a fitted effect of over 45% in size
In short: as §2

[5] = A CellTox Green Cytotoxicity Assay to monitor cytotoxicity in HepG2 cells - 16 hour (AID 1224876); also: nearly all actives have a fitted effect of over 45% in size
In short: (§3)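 Cytotoxicity was tracked as dead-cell DNA fluorescence in HepG2 cells treated with test compounds at 37 C; each time-point value comes from one kinetic series spanning 0, 8, 16, 24, 32 and 40 h.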

[6] = qHTS RealTime-Glo MT Cell Viability Assay in HepG2 cells - 32 hour (AID 1224877); also: nearly all actives have a fitted effect of over 55% in size
In short: (§4)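 qHTS, HepG2, 600 cells/well, RealTime-Glo (NanoLuc + prosubstrate) added with cells; 5 h preincubation; DMSO compound addition; 37 C; luminescence at 0/8/16/24/32/40 h.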

[7] = A CellTox Green Cytotoxicity Assay to monitor cytotoxicity in HepG2 cells - 24 hour (AID 1224878); also: nearly all actives have a fitted effect of over 45% in size
In short: as §3

[8] = A CellTox Green Cytotoxicity Assay to monitor cytotoxicity in HepG2 cells - 40 hour (AID 1224879); also: nearly all actives have a fitted effect of over 40% in size
In short: as §3

[9] = qHTS RealTime-Glo MT Cell Viability Assay in HEK293 cells - 0 hour (AID 1224880)
In short: (§5)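 Kinetic, non-lysing viability readout. Seed HEK293 (600/well) with reagent, incubate 5 h at 37 C/5% CO2, pin 23 nL compound in DMSO, incubate at 37 C, read luminescence at 0, 8, 16, 24, 32, 40 h.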

[10] = A CellTox Green Cytotoxicity Assay to monitor cytotoxicity in HEK293 cells - 32 hour (AID 1224881); also: nearly all actives have a fitted effect of over 40% in size
In short: as §2

[11] = A CellTox Green Cytotoxicity Assay to monitor cytotoxicity in HepG2 cells - 0 hour (AID 1224882); also: nearly all actives have a fitted effect of over 35% in size
In short: as §3

[12] = A CellTox Green Cytotoxicity Assay to monitor cytotoxicity in HepG2 cells - 32 hour (AID 1224883); also: nearly all actives have a fitted effect of over 50% in size
In short: as §3

[13] = qHTS RealTime-Glo MT Cell Viability Assay in HepG2 cells - 16 hour (AID 1224885); also: nearly all actives have a fitted effect of over 50% in size
In short: as §4

[14] = qHTS RealTime-Glo MT Cell Viability Assay in HEK293 cells - 24 hour (AID 1224886); also: nearly all actives have a fitted effect of over 50% in size; also: potency is read from the fitted curve at half-maximal effect
In short: (§6)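 Assay medium contained NanoLuc luciferase plus cell-permeant prosubstrate, added with HEK293 cells at 600 cells/well. After 5 h at 37 C/5% CO2 compounds were added; plates stayed at 37 C for 40 h with serial luminescence reads.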

[15] = qHTS RealTime-Glo MT Cell Viability Assay in HEK293 cells - 8 hour (AID 1224887); also: nearly all actives have a fitted effect of over 50% in size; also: potency is read from the fitted curve at half-maximal effect
In short: as §5

[16] = qHTS RealTime-Glo MT Cell Viability Assay in HepG2 cells - 0 hour (AID 1224889); also: nearly all actives have a fitted effect of over 50% in size
In short: as §4

[17] = qHTS RealTime-Glo MT Cell Viability Assay in HEK293 cells - 40 hour (AID 1224874); details: RealTime-Glo luminescence; max response: stronger effect = lower value; also: nearly all actives have a fitted effect of over 50% in size; also: potency is read from the fitted curve at half-maximal effect
In short: as §5

[18] = A CellTox Green Cytotoxicity Assay to monitor cytotoxicity in HEK293 cells - 16 hour (AID 1224888); also: nearly all actives have a fitted effect of over 35% in size
In short: as §2

[19] = A CellTox Green Cytotoxicity Assay to monitor cytotoxicity in HEK293 cells - 8 hour (AID 1224884); also: nearly all actives have a fitted effect of over 35% in size
In short: as §2

[20] = qHTS RealTime-Glo MT Cell Viability Assay in HEK293 cells - 16 hour (AID 1224872)
In short: as §6
% is scaled to controls: 0 for no effect and ±100 for the full control effect.

C=CC(=O)OCCCCCCCCCC
inactive: Potency [1] | Potency [2] | outcome [3] | Potency [4] | Potency [5] | Potency [6] | Potency [7] | Potency [8] | Potency [9] | Potency [10] | Potency [11] | Potency [12] | outcome [13] | Potency [14] | Potency [15] | Potency [16]

CC(C(=O)O)c1ccc2c(c1)Cc1cccnc1O2 (stereo not drawn)
inactive: Potency [1] | Potency [2] | outcome [3] | max response [17] 1.21% | Potency [4] | Potency [5] | Potency [6] | Potency [7] | Potency [9] | Potency [10] | Potency [12] | outcome [13] | Potency [15] | Potency [18] | Potency [16]

CCCc1nc(C)c2c(=O)[nH]c(-c3cc(S(=O)(=O)N4CCN(CC)CC4)ccc3OCC)nn12
inactive: Potency [1] | Potency [2] | outcome [3] | Potency [4] | Potency [5] | Potency [6] | Potency [7] | Potency [8] | Potency [9] | Potency [10] | Potency [11] | Potency [12] | Potency [19] | outcome [13] | Potency [15] | Potency [18] | Potency [16]

COc1cccc([C@H](O)C2CCN(CCc3ccc(F)cc3)CC2)c1OC
inactive: Potency [1] | Potency [2] | outcome [3] | Potency [4] | Potency [5] | Potency [6] | Potency [7] | Potency [9] | Potency [10] | Potency [11] | Potency [12] | Potency [19] | Potency [15] | Potency [16]

CC1=C(C)C(=O)C(CCCCC#CCCCC#CCO)=C(C)C1=O
active: Potency [17] 674 nM | Potency [14] 601 nM | Potency [15] 535 nM
inactive: Potency [1] | Potency [2] | Potency [4] | Potency [5] | Potency [7] | Potency [8] | Potency [9] | Potency [10] | Potency [12] | Potency [18] | Potency [16]

CC(C(=O)O)c1ccc(/C=C2\CCCCC2=O)cc1 (stereo not drawn)
inactive: Potency [1] | Potency [2] | outcome [3] | max response [17] 21% | Potency [4] | Potency [5] | Potency [6] | Potency [7] | Potency [9] | Potency [10] | Potency [11] | Potency [12] | outcome [13] | Potency [14] | Potency [15] | Potency [18] | Potency [16]

CCOC(OCC)OCC
inactive: Potency [1] | Potency [2] | outcome [3] | Potency [4] | Potency [5] | Potency [6] | Potency [7] | Potency [8] | Potency [10] | Potency [12] | Potency [19] | outcome [13] | Potency [14] | Potency [15] | Potency [18] | Potency [16]

Cc1cc(N)n(-c2ccccc2)n1
inactive: Potency [1] | Potency [2] | outcome [3] | max response [17] -5.72% | Potency [4] | Potency [5] | Potency [6] | Potency [7] | Potency [9] | Potency [11] | Potency [12] | Potency [19] | outcome [13] | Potency [14] | Potency [15] | Potency [18] | Potency [16]

CCCCOC(=O)C(C)Oc1ccc(Oc2ccc(C(F)(F)F)cn2)cc1 (stereo not drawn)
inactive: Potency [1] | Potency [2] | max response [17] -1.23% | Potency [4] | Potency [5] | Potency [6] | Potency [7] | Potency [8] | Potency [9] | Potency [10] | Potency [11] | Potency [12] | Potency [19] | outcome [13] | Potency [18] | Potency [16]

O=C1CCCN1CCO
inactive: Potency [1] | Potency [20] | outcome [3] | max response [17] -23.9% | Potency [4] | Potency [5] | Potency [6] | Potency [7] | Potency [8] | Potency [9] | Potency [10] | Potency [11] | Potency [12] | Potency [19] | outcome [13] | Potency [14] | Potency [18] | Potency [16]

CCn1nc(Cc2ccccc2)cc1C1CCN(C[C@H]2C[C@H](N(C)[C@@H](C(=O)O)C(C)C)C[C@@H]2c2cccc(F)c2)CC1
inactive: Potency [1] | Potency [2] | outcome [3] | Potency [4] | Potency [5] | Potency [6] | Potency [7] | Potency [9] | Potency [10] | Potency [11] | outcome [13] | Potency [18] | Potency [16]

CC(Cc1ccccc1)(NC(=O)CN)c1ccccc1 (stereo not drawn)
inactive: Potency [1] | Potency [2] | outcome [3] | Potency [4] | Potency [5] | Potency [6] | Potency [7] | Potency [9] | Potency [10] | Potency [11] | Potency [12] | Potency [19] | Potency [14] | Potency [15] | Potency [18] | Potency [16]

Clc1ccccc1-c1nc(-c2ccncc2)no1
inactive: Potency [1] | Potency [2] | outcome [3] | Potency [4] | Potency [5] | Potency [6] | Potency [7] | Potency [10] | Potency [11] | Potency [12] | Potency [19] | outcome [13] | Potency [15] | Potency [18] | Potency [16]

COc1ccc(CN(CCN(C)C)c2ncccn2)cc1
inactive: Potency [1] | Potency [2] | Potency [4] | Potency [5] | Potency [6] | Potency [7] | Potency [8] | Potency [9] | Potency [10] | Potency [12] | Potency [19] | outcome [13] | Potency [14] | Potency [15] | Potency [16]

CC(C)=CCC[C@H](C)CCO
inactive: Potency [1] | Potency [2] | outcome [3] | max response [17] -1.49% | Potency [4] | Potency [5] | Potency [6] | Potency [7] | Potency [9] | Potency [10] | Potency [11] | Potency [12] | Potency [19] | outcome [13] | Potency [14] | Potency [15] | Potency [16]

CC1(C)CC(O)CC(C)(C)N1[O]
inactive: Potency [1] | Potency [2] | outcome [3] | max response [17] 6.37% | Potency [4] | Potency [5] | Potency [6] | Potency [7] | Potency [8] | Potency [10] | Potency [11] | Potency [12] | Potency [19] | outcome [13] | Potency [14] | Potency [15] | Potency [16]
